High-throughput results deposited in PubChem by National Center for Advancing Translational Sciences (NCATS).
Sampled rows, rich in hits. Any-hit rate of the full collection: about 10%.
GPT2 inh: GPT2 alanine aminotransferase inhibition | Q8TD30 | Potency, µM (top dose mostly 57.7 µM), inactives show top-dose activity change, negative = inhibition, most hits filed as inhibitors | Recombinant GPT2, coupled pyruvate oxidase/HRP Amplex Red fluorescence | 0.25% of 100,000 active; note: nearly all actives have a fitted effect of over 60% in size
Target sequence (Q8TD30 whole entry, looked up): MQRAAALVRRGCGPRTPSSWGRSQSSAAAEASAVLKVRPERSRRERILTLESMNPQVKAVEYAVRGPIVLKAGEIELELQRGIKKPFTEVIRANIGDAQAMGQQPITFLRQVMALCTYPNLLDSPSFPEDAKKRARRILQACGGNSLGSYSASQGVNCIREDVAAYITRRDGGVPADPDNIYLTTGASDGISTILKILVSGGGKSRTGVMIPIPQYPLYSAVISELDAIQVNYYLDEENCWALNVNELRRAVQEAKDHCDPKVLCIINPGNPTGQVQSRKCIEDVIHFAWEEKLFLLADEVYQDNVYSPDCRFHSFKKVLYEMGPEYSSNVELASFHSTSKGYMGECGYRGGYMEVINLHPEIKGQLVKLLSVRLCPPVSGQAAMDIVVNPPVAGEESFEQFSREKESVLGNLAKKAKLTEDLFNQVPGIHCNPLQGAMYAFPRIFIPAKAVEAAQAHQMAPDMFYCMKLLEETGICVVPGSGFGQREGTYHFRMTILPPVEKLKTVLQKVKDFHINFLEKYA
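Fluorescence of coupled pyruvate oxidase/HRP/Amplex Red system (50uM Amplex, 30 min, dark) reports pyruvate formed by GPT2. Enzyme reaction: 10ng/uL GPT2, 2mM L-alanine, 250uM a-KG, 30 min room temperature, pH 7.5; 50uM AOA control.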
FLuc inh: blocks purified firefly luciferase enzyme activity; Potency, µM (titrated, usually from 115 µM), usual class: inhibitors; P08659; purified P. pyralis luciferase, luminescence, biochemical; 2.5% of 76,000 active; note: nearly all actives have a fitted effect of over 65% in size
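Biochemical qHTS: compound (6-point titration) added to 10uM D-luciferin plus 10uM ATP in Tris acetate pH 7.5 buffer with Mg, Tween-20 and BSA, then purified enzyme at 10nM; light output imaged.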
HEK293 tox: kills HEK 293 cells; HEK 293 viability, ATP luminescence (CellTiter-Glo), 48-72 h; 6.6% of 94,000 active; Potency, µM (doses to about 115 µM), for inactives: top-dose activity change, negative = cytotoxicity, hits mostly inhibitors; note: nearly all actives have a fitted effect of over 60% in size
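Read-out: CellTiter-Glo ATP luminescence. Cells: HEK 293, 250 cells/well. Exposure: 48 or 72 hr, 37 degree Celsius.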
hNpr1 antagonist: antagonists of human natriuretic peptide receptor Npr1; P16066; 1.6% of 76,000 active; AID 1347048; Potency, µM (doses to about 46.3 µM), for the others: at the top dose activity change, negative = inhibition, actives largely listed as inhibitors; HEK293 hNpr1 GloSensor cGMP, ANP-stimulated luminescence; calls by dose curve; note: nearly all actives have a fitted effect of over 60% in size
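Compound pre-incubated 30 min at room temperature on GloSensor-loaded HEK293 cells stably carrying hNpr1 and the pGS-40F cGMP biosensor. Stimulation uses hNppA at 0.1 nM final; luminescence is taken at baseline and 20 min post-agonist.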
NIH3T3 tox: NIH 3T3 cell cytotoxicity; NIH 3T3 viability, CellTiter-Glo ATP luminescence, 48-72 h; Potency, µM (series often up to 96.7 µM), inactives show at the highest dose activity change, negative = cytotoxicity, actives largely listed as inhibitors; 4.3% of 94,000 active; AID 1345082; note: nearly all actives have a fitted effect of over 55% in size
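ATP-dependent luminescence (CellTiter-Glo) served as the viability signal for NIH 3T3 cells treated with compound for 48 or 72 hr at 37 °C.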
Active calls of the source: *; i = inactive; ? = inconclusive; / = no result shown; [ ] = remark or other dose. Unless noted, calls come from the whole dose curve; as a rule, active = well fitted curve in the direction sought with a large enough effect; inconclusive = small, poorly fitted or top-dose-only effect, or another doubt; inactive = no such curve, though single readings can be large; an effect the other way counts as inactive or inconclusive. % is set by controls: 0 for no effect and ±100 for the full control effect; potency is the fitted concentration of half-maximal effect.

SMILES	GPT2 inh	FLuc inh	HEK293 tox	hNpr1 antagonist	NIH3T3 tox
CN1c2ncccc2CN(Cc2ccccc2)CC[C@H]1CO	i	i	?	-10.7%[70.6 µM]	?
CC(C)NC(=O)NC[C@H]1C[C@@H]2CCN1C[C@@H]2c1cc(-c2ccc3ccccc3c2)nn1C	1.4%[88.5 µM]	i	22.4µM*	2.3%[70.6 µM]	28.2µM*
COc1ccc(S(=O)(=O)NC[C@H]2C[C@@H]3CCN2C[C@@H]3CN2CCc3ccccc32)cc1	-17.6%[88.5 µM]	i	28.2µM*	1.8%[70.6 µM]	39.8µM*
Cn1nc(-c2ccc3ccccc3c2)cc1[C@H]1CN2CC[C@H]1C[C@@H]2CNC(=O)Nc1cccc(C#N)c1	i	i	?	3.8%	44.7µM*
COc1ccc(-c2cc([C@H]3CN4CC[C@H]3C[C@@H]4CNC(=O)Nc3ccccc3)n(C)n2)cc1OC	-0.4%	i	?	-1.2%	?
CSc1cccc(NC(=O)NC[C@H]2C[C@@H]3CCN2C[C@@H]3CN(C)CCc2ccccn2)c1	i	i	?	-3.0%	79.4µM*
C#C[C@H]1CN2CC[C@H]1C[C@@H]2COC(=O)Nc1ccc(OC(F)(F)F)cc1	-3.4%[88.5 µM]	i	?	?	39.8µM*
CSc1cccc(NC(=O)NC[C@H]2C[C@@H]3CCN2C[C@@H]3CN2CCSCC2)c1	i	i	?	0.8%[70.6 µM]	100µM*
C#C[C@H]1CN2CC[C@H]1C[C@@H]2COC(=O)Nc1ccc(C(C)(C)C)cc1	i	i	?	-0.8%[70.6 µM]	79.4µM*
O=C(Nc1ccccc1)OC[C@H]1C[C@@H]2CCN1C[C@@H]2c1cc(C2CCCC2)nc(-c2ccncc2)n1	0.5%	?	3.98µM*	?	7.94µM*
CC(C)NC(=O)NC[C@H]1C[C@@H]2CCN1C[C@@H]2CN1CCC(Cc2ccccc2)CC1	-3.2%[88.5 µM]	i	50.1µM*	0.9%[70.6 µM]	?
COc1ccc(NC(=O)NC[C@H]2C[C@@H]3CCN2C[C@@H]3c2cc(-c3ccccc3)nn2C)cc1	3.9%	i	28.2µM*	-6.2%	?
COc1cc2c(cc1OCc1ccccc1)N(C(=O)c1ccn(C)n1)CC21CCN(C)CC1	-14.7%	i	-20.7%	3.4%	?
COc1cc2c(cc1Oc1ccccc1)NC(=O)C21CCN(c2nccs2)CC1	-11.8%[88.5 µM]	i	?	-26.2%[70.6 µM]	-12.7%[138 µM]
O=C1N(Cc2ccccn2)C[C@H]2CN(Cc3nccs3)CCN12	i	i	i	-2.0%[70.6 µM]	-17.5%[138 µM]
COc1ccc(-c2cc([C@H]3CN4CC[C@H]3C[C@@H]4COC(=O)NC(C)C)n(C)n2)cc1	i	i	-28.3%[172 µM]	-2.6%[70.6 µM]	-22.9%[174 µM]
CC1=CC(=O)[C@@H](O)[C@]2(C)C3[C@@H](O)[C@@H]4OC(=O)[C@@H]([C@H]4C)[C@]3(C)C(=O)C[C@@H]12 (stereo partly drawn)	-11.8%[27.3 µM]	/	/	/	/
COc1ccccc1-c1cc([C@H]2CN3CC[C@H]2C[C@@H]3COC(=O)Nc2ccccc2)nc(C)n1	1.1%	i	?	-1.2%	?
Cc1nc(-c2ccc(N(C)C)cc2)cc([C@H]2CN3CC[C@H]2C[C@@H]3COC(=O)Nc2ccc(C(C)C)cc2)n1	-1.1%	?	3.55µM*	?	3.55µM*
O=C1NC[C@H]2CN(C3CCOCC3)CCN12	-6.7%[88.5 µM]	i	-18.3%[230 µM]	1.1%[70.6 µM]	-1.1%[230 µM]
CC[C@H]1CN2CC[C@H]1C[C@@H]2CN(Cc1ccc(SC)cc1)Cc1ccc(SC)cc1	-2.9%[88.5 µM]	i	7.08µM*	-14.2%[70.6 µM]	10µM*
Cc1nc(C)c(C(=O)N2[C@H]3CC[C@@H]2c2cnc(-c4ccc(F)cc4)nc2C3)s1	-0.4%	?	?	15.8µM*	-20.8%
COc1ccccc1N1CCN(C[C@H]2CN3CC[C@H]2C[C@@H]3CNC(=O)Nc2cccc(SC)c2)CC1	i	i	?	-0.5%	?
CN1CC[C@H]2CN(c3cc(NCCO)ncn3)C[C@@]2(C(=O)O)C1	i	i	i	-5.6%	2.3%
CC[C@H]1CN2CC[C@H]1C[C@@H]2CNC(=O)Nc1cccc(SC)c1	-8.5%[88.5 µM]	i	-23.8%[172 µM]	2.4%[70.6 µM]	-21.7%[174 µM]
SMILES	GPT2 inh	FLuc inh	HEK293 tox	hNpr1 antagonist	NIH3T3 tox
Cc1ccccc1S(=O)(=O)N1[C@H]2CC[C@@H]1c1cnc(-c3ccc(F)cc3)nc1C2	-6.6%	i	28.2µM*	?	?
CCNC(=O)NC[C@H]1C[C@@H]2CCN1C[C@@H]2c1cc(-c2ccc3ccccc3c2)nn1C	i	i	39.8µM*	1.9%[70.6 µM]	31.6µM*
CC[C@H]1CN2CC[C@H]1C[C@@H]2CNC(=O)Nc1cc(OC)cc(OC)c1	0.2%[88.5 µM]	i	-39.6%[172 µM]	1.8%[70.6 µM]	?
Cc1ccc(S(=O)(=O)NC[C@H]2C[C@@H]3CCN2C[C@@H]3CN2CCc3ccccc32)cc1	?	i	28.2µM*	-8.7%[70.6 µM]	44.7µM*
O=C1NCc2ccccc2CC12CCCN2Cc1ccnc(Cl)c1 (stereo not drawn)	-3.8%	/	?	/	?
COc1ccc(NC(=O)NC[C@H]2C[C@@H]3CCN2C[C@@H]3c2cc(-c3cccs3)nn2C)cc1	0.5%	i	?	3.1%	?
COc1cc2c(cc1OC1CCCC1)NC(=O)C21CCN(Cc2ccncc2)CC1	-0.8%[88.5 µM]	i	?	-5.9%[70.6 µM]	?
COc1ccc(CN(Cc2ccc(OC)cc2)C[C@H]2C[C@@H]3CCN2C[C@@H]3c2cc(C3CCCC3)nn2C)cc1	0.2%	i	25.1µM*	1.5%	20µM*
O=C(NC1CCCCC1)OC[C@H]1C[C@@H]2CCN1C[C@@H]2c1cc(C2CCCC2)nc(-c2ccncc2)n1	-21.3%	i	?	?	?
C[C@@H]1[C@@H](C(=O)C[C@H]2O[C@@H]3O[C@]4(C)CC[C@@H]5[C@H](C)CC[C@@H]([C@H]2C)[C@@]35OO4)O[C@@H]2O[C@]3(C)CC[C@H]4[C@H](C)CC[C@@H]1[C@@]24OO3	-0.6%	/	/	/	/
CC(C)NC(=O)NC[C@H]1C[C@@H]2CCN1C[C@@H]2c1cc(-c2cccs2)nn1C	-4.2%[88.5 µM]	i	-14.9%[172 µM]	1.3%[70.6 µM]	-27.2%[174 µM]
CN(C)CCc1c[nH]c2cccc(O)c12	10µM*	/	/	/	/
O=C(c1ccsc1)N1[C@H]2CC[C@@H]1c1cnc(-c3ccccc3)nc1C2	i	i	-28.6%	?	-21.7%
COc1cc2c(cc1OCC1CC1)NC(=O)C21CCN(c2ccnc(C)n2)CC1	1.8%[88.5 µM]	i	79.4µM*	-6.7%[70.6 µM]	?
Cn1nc(-c2ccc3ccccc3c2)cc1[C@H]1CN2CC[C@H]1C[C@@H]2COC(=O)Nc1ccccc1	?	?	20µM*	-7.9%	17.8µM*
